Our source for the composite z-score and z-score values is PubChem BioAssay.

Assay [1] can be described thus: compounds binding Alexa647 anti-His antibody – biochemical, small-molecule microarray, 635 nm fluorescence, artefact control for SMM control protein annotation, primary screen (AID 1128).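 Also: score merges feature fluorescence with signal-to-noise for each printed compound spot.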 As to conditions: higher = more signal.
Assay [2] has as its system Human papillomavirus type 1a E7 protein (residues 1-88). As to the kind of experiment: HPV1a E7 small-molecule binders, primary screen, biochemical, small-molecule microarray, residues 1-88, 635 nm (AID 1129). As to conditions: small-molecule microarray binding, fluorescence 635 nm; higher = more signal.
Assay [3] deals with Focal adhesion kinase 1 (Homo sapiens) (UniProt Q05397). As to the kind of experiment: PTK2 protein binding on printed compound slides – biochemical, small-molecule microarray, 635/667 nm fluorescence, BSA, DTT, primary screen (AID 1130).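 Also: composite of spot emission at 667 nm and signal to noise over triplicate slides.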 As to conditions: 635 nm fluorescence, higher = more signal.
Assay [4] concerns Fibrinogen (Alexa647-labelled). Kind of assay: Alexa647-fibrinogen binding to printed small molecules – biochemical, small-molecule microarray, 635/667 nm fluorescence, artefact control for SMM control-protein annotation, profiling panel (AID 1131).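 Also: z-score merges 667 nm fluorescence with per-spot signal-to-noise over triplicate slides.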 As to conditions: fibrinogen-A647 binding fluorescence, higher = more signal.
The target in assay [5] is Follistatin (Homo sapiens) (UniProt P19883). Kind of assay: FST protein binding to printed compounds – biochemical, small-molecule microarray, 635/667 nm fluorescence, primary screen (AID 1132). As to conditions: 635 nm fluorescence, higher = more signal.
Assay [6] deals with Fibroblast growth factor 2 (Homo sapiens) (UniProt P09038). Kind of assay: basic fibroblast growth factor binding to printed compounds – biochemical, small-molecule microarray, 635/667 nm fluorescence, primary screen (AID 1133). The note with it: FGF2, fluorescence 635/667, higher = more signal.
Assay [7] in a line: JC-1 mitochondrial potential readout, lung cancer cells – cell-based, A549, JC-1 fluorescence, basal, 24 h, 100 nL, profiling panel (AID 1138).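 Also: A549 lung adenocarcinoma cells under basal conditions with no added stimulus; test concentration not given here.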 The note with it: higher = more signal.
In a further assay the test system is Lefty1. As to the kind of experiment: Lefty1 protein binding to printed compounds – biochemical, small-molecule microarray, 635/667 nm fluorescence, primary screen (AID 1139). The note with it: fluorescence 635/667, higher = more signal.
Assay [8] deals with wheat germ agglutinin (Triticum aestivum), Alexa647-labelled. As to the kind of experiment: Alexa647-WGA lectin binding to printed small molecules – biochemical, small-molecule microarray, 635/667 nm fluorescence, artefact control for SMM control-protein annotation, profiling panel (AID 1140).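 Also: score merges 667 nm feature emission with signal to noise over triplicate slides.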 As to conditions: WGA-A647 binding, 635 nm fluorescence, higher = more signal.
Assay [9] concerns the target Luciferin 4-monooxygenase (Photinus pyralis) (UniProt P08659). As to the kind of experiment: inhibition of purified Photinus pyralis luciferase – biochemical, luminescence, purified enzyme, 2006 set, primary screen (AID 1141).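 Also: cell-free assay with purified firefly luciferase at 100 ng per well in PBS; test concentration not given here.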 As to conditions: purified firefly luciferase, SteadyGlo luminescence, 30 min; higher = more signal, called active from +8 up or from −8 down.

Structures are written as SMILES. Active and inactive are the calls of the source.

Fibroblast growth factor 2 (Homo sapiens), sequence (P09038 whole entry, looked up): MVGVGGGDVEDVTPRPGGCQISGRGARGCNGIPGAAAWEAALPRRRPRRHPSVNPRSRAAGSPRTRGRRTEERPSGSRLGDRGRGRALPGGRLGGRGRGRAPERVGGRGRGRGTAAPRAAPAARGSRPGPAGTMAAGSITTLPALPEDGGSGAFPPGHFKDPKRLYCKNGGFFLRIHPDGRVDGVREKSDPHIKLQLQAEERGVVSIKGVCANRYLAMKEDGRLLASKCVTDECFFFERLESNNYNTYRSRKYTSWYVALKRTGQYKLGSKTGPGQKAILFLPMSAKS
Follistatin (Homo sapiens), sequence (P19883 whole entry, looked up): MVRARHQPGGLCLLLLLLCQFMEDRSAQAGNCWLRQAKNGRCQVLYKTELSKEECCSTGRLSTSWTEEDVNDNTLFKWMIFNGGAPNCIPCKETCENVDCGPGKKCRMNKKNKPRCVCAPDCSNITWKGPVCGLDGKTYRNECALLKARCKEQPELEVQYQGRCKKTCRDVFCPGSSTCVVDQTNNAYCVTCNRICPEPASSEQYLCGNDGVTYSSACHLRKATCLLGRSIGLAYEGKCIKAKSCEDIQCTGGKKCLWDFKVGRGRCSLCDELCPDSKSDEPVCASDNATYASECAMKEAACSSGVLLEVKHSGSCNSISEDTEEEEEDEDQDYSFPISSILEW
Focal adhesion kinase 1 (Homo sapiens), sequence (Q05397 whole entry, looked up): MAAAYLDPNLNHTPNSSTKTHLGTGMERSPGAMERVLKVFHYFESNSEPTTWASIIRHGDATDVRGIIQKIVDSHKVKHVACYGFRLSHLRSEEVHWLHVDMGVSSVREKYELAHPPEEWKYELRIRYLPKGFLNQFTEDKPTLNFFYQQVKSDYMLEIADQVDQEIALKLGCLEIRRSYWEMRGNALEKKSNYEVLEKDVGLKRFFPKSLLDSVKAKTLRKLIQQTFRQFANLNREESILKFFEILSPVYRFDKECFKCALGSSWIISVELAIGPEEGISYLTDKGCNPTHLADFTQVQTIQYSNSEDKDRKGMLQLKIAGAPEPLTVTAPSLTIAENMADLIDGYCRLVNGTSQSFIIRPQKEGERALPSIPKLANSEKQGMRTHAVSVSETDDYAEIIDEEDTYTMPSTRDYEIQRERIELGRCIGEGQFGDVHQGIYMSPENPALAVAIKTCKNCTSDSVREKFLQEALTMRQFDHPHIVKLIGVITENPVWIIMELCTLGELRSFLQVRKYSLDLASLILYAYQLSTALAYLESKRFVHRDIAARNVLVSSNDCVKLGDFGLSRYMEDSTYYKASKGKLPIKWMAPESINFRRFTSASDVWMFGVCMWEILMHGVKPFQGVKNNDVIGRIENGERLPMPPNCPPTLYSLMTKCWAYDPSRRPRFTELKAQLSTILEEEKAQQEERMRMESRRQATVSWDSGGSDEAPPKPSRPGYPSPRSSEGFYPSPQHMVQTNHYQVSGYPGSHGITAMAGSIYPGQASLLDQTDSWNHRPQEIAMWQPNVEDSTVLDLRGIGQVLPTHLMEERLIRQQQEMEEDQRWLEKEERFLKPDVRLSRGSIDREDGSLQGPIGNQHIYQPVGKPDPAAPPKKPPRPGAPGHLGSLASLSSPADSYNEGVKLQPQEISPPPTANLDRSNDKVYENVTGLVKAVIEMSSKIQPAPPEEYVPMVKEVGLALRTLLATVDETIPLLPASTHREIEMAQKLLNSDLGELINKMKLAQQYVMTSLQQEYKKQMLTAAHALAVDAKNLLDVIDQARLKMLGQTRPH
Luciferin 4-monooxygenase (Photinus pyralis), sequence (P08659 whole entry, looked up): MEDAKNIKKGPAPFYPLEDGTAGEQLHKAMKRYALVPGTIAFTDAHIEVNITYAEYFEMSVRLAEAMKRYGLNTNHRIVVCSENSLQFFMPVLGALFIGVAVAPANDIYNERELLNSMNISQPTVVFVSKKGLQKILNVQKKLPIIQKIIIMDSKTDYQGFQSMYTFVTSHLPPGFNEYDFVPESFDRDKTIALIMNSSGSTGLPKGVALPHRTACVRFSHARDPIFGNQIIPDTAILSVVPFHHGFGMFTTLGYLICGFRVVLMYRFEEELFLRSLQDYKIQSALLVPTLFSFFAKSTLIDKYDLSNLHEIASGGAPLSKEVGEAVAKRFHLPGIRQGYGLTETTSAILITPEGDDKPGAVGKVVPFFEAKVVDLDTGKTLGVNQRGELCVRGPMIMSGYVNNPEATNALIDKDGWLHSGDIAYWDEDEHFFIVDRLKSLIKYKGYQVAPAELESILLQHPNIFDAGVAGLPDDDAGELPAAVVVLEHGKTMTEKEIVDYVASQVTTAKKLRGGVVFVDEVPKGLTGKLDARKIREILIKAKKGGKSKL

Consider `O=c1n(Cc2cc3c(cc2Cl)OCO3)c(=O)n2n1CC[C@@H]1C(=NOC[C@@H](O)COCc3ccco3)[C@H]3O[C@H]3[C@@H](O)[C@@H]12`, for which the composite z-score in [1] was 0.0465; in assay [2], 0.642; in assay [3] it was -0.0676; in assay [4] it was 0.354; in assay [5], 0.568; in [6], 0.546. Also, the composite z-score in the assay with Lefty1 was found to be 0.414; in [8], 0.004. The z-score was -0.15 in [7] and -0.357 (inactive) in [9].
Take `CO[C@@H]1COC(=O)[C@H](CCSC)NC(=O)CC=C[C@@H](C)COC(=O)[C@H](C)NC(=O)CC=C[C@H]1C`: the composite z-score in assay [1] is -0.229; in [2] it was 0.255; in assay [3] it was -0.342; in [4], -0.433; in [5], 0.96; in [6], 1.62. The values for the composite z-score (with Lefty1; in assay [8]) were 1.2 and -0.543, respectively. In addition, the z-score in assay [7] is 0.812; in assay [9], -1.2 (inactive).
As for `CO[C@H](C1CCCCC1)[C@H](C)C=CCC(=O)OCCCc1ccccc1`, the composite z-score in assay [1] was 3.29; in [2], -1.15; in assay [3], 0.114; in [4] it was -0.938; in [5], 0.351; in assay [6], 0.541. Besides, the composite z-score was 0.0696 with Lefty1 and -0.464 in [8]. Also, the figures for the z-score in [7] and in [9] were -0.00988 and -1.02 (inactive), respectively.
In the case of `C=Cc1ccc([C@H]2N[C@H](C(=O)O)CC[C@@H]2C)cc1`, the composite z-score in [1] was 0.126; in [2], -1.47; in assay [3] it was -0.584; in assay [4] it was -0.719; in assay [5], 0.632; in assay [6], 0.486. For the same compound, the composite z-score was found to be 0.431 with Lefty1 and 0.388 in assay [8]. Further, the z-score in [7] was 1.28; in assay [9], -0.33 (inactive).
Regarding `CC(=O)Nc1ccc([C@@H]2N[C@H](C(=O)O)CC[C@H]2C)cc1`, the composite z-score came to 0.328 in assay [1]; 0.557 in [2]; 1.12 in [3]; 0.669 in assay [4]; 0.205 in assay [5]; 0.284 in [6]. The composite z-score with Lefty1 was 0.701; in [8] it was -0.11. Besides, the z-score in assay [7] was 2.05; in [9], -1.38 (inactive).
With `O=C1C[C@@H](O)[C@@H](O)[C@@H]2[C@@H]3C(=O)N(Cc4ccccc4)C(=O)[C@@H]3CC[C@@H]12`, the composite z-score in assay [1] was 0.467; in assay [2], 0.789; in assay [3], 0.0901; in assay [4] it was 0.547; in assay [5], 0.892; in [6], 0.895. Moreover, the values for the composite z-score (in the assay with Lefty1; in [8]) were 0.551 and 0.0697, respectively. Also, the z-score in assay [7] was -0.305; in assay [9], -0.0665 (inactive).
`CC(C)=CCCC(C)=CCON=C1C[C@@H](O)[C@@H](O)[C@@H]2[C@@H]3C(=O)N(C(C)(C)C)C(=O)[C@@H]3CC[C@H]12`: the composite z-score in assay [1] is -0.119; in [2], 0.635; in [3] it was -0.0868; in assay [4], 0.199; in assay [5], 0.329; in assay [6], 0.248. The composite z-score was 0.536 in the assay on Lefty1 and -0.849 in assay [8]. The z-score was -0.0133 in assay [7] and 0.0533 (inactive) in assay [9].
As to `CC(C)=CCCC(C)=CCON=C1C[C@@H](O)[C@@H](O)[C@@H]2[C@@H]3C(=O)N(c4ccc(F)cc4F)C(=O)[C@@H]3CC[C@@H]12`, the composite z-score in [1] was 0.0658; in assay [2], -0.167; in [3] it was 0.121; in [4], 0.89; in assay [5], 1.04; in assay [6], 0.393. For the same compound, the values for the composite z-score (with Lefty1; in [8]) were 1.27 and 1.06, respectively. The values for the z-score in assay [7] and in assay [9] were -0.913 and 1.03 (inactive), respectively.
For `CC(=O)O[C@H]1C2=CO[C@H](C)[C@H]3[C@H]4C5=C([C@H](O)[C@H]6O[C@H]6C5=O)[C@H](OC4C)[C@@]23C(=O)[C@@H]2O[C@@H]21` (stereo not given in full), the composite z-score in assay [1] was -0.497; in assay [2], 0.121; in assay [3] it was -0.703; in [4] it was -0.331; in [5], -0.436; in assay [6], 1.35. The composite z-score in the assay on Lefty1 is 0.0873; in [8] it was -0.515. Further, the z-score in assay [7] was -0.837; in assay [9], -0.413 (inactive).
Consider `CC(=O)OC[C@H]1OC(ON=CC[C@@H]2C=C[C@H](OC(C)=O)[C@@H](COC(C)=O)O2)[C@H](OC(C)=O)[C@@H](OC(C)=O)[C@@H]1OC(C)=O` (stereo not given in full), for which the composite z-score was 2.8 in assay [1]; 0.268 in assay [2]; 0.282 in [3]; 0.106 in assay [4]; -0.494 in assay [5]; 0.0994 in assay [6]. Besides, the composite z-score in the assay on Lefty1 was -0.101; in assay [8] it was -0.223. In addition, the z-score is -0.99 in assay [7] and 1.11 (inactive) in [9].
`COC(=O)NCC=Cc1nc(CCCO)co1`: the composite z-score in assay [1] is 0.53; in [2], 0.804; in [3], -0.0457; in [4], 0.0947; in assay [5] it was 0.614; in assay [6] it was 0.564. Moreover, the composite z-score was 0.706 in the assay with Lefty1 and -0.0407 in assay [8]. Also, the z-score in assay [7] is -0.223; in [9], 0.604 (inactive).
Consider `CCOC(=O)[C@H](CC(C)C)NC(=O)CCC1CC(OC(=O)NCc2cccc3ccccc23)CC2(CCCC(COC(=O)NCC3CCCCC3)O2)O1` (stereo not given in full), for which the composite z-score was 0.685 in [1]; 1.13 in assay [2]; -0.368 in assay [3]; 0.297 in assay [4]; 0.62 in assay [5]; 0.594 in assay [6]. Moreover, the composite z-score came out at 0.733 with Lefty1 and 0.0121 in [8]. Moreover, the values for the z-score in [7] and in assay [9] were -1.07 and 1 (inactive), respectively.
`C=CC[C@@H]1C=C[C@H](ON=C(C)CCC(=O)OC[C@H]2O[C@H](c3ccccc3)C=C[C@@H]2Oc2ccc(OC)cc2)[C@@H](CO)O1`: the composite z-score was 0.14 in assay [1]; -0.214 in [2]; 0.261 in assay [3]; -1.43 in assay [4]; -0.398 in assay [5]; 0.121 in assay [6]. The composite z-score in the assay with Lefty1 is 0.443; in assay [8], 0.104. In addition, the z-score in assay [7] was -0.217; in assay [9], -0.506 (inactive).
In the case of `CO[C@H]1COC(=O)CC=C[C@H](C)[C@@H](OC)COC(=O)[C@@H](C)NC(=O)CC=C[C@@H]1C`, the composite z-score in assay [1] was 0.437; in assay [2], -1.32; in assay [3], -0.535; in assay [4] it was -1.31; in [5] it was 1.45; in [6] it was 1.1. The composite z-score came to 1.47 in the assay with Lefty1 and 0.0216 in [8]. Besides, the z-score in assay [7] is -1.05; in assay [9] it was 0.674 (inactive).
